# Measured values: PubChem BioAssay
# Calls of active or inactive are those of the source.
# Experiments:
# [1] = tested on: Plasmodium falciparum Sir2 (PF13_0152, Sir2A); experiment: pfSir2 binders on small-molecule microarrays, primary screen, biochemical, small-molecule microarray, 635 nm fluorescence (AID 1098); details: small-molecule microarray binding, fluorescence 635 nm; higher = more signal;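 note: score merges spot fluorescence intensity with its signal-to-noise ratio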
# [2] = small-molecule microarray binders of probe aDKK1, primary screen, biochemical, biotinylated probe, 635/667 nm fluorescence (AID 1099); details: higher = more signal;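 note: score merges 667nm spot fluorescence with signal to noise across triplicate slides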
# [3] = small-molecule microarray binders of probe aCHRDL2, primary screen, biochemical, biotinylated probe, 635/667 nm fluorescence (AID 1100); details: higher = more signal
# [4] = splicing luciferase reporter signal modulators, primary screen, spliceosome inhibition project, cell-based, HEK293, splice +/- reporter (AID 1101); details: luminescence, 24 h, higher = more signal, called active from +8 up or from −8 down;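 note: HEK293 cells carrying a splicing-competent luciferase reporter gene; test concentration not given here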
# [5] = target: Fibroblast growth factor 10 (Homo sapiens) (UniProt O15520); experiment: FGF10 binders on small-molecule microarrays, primary screen, biochemical, small-molecule microarray, 635 nm fluorescence (AID 1102); details: FGF10 binding, fluorescence 635 nm, higher = more signal
# Sequence of Fibroblast growth factor 10 (Homo sapiens) (O15520 whole entry, looked up): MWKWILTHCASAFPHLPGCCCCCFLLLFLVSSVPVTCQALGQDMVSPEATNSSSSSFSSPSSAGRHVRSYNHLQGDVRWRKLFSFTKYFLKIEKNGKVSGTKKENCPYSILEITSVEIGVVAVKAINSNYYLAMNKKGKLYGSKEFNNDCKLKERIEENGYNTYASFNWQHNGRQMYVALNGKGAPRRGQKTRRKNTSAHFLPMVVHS
# [6] = tested on: glycogen synthase kinase-3 (GSK3A per assay name; protocol says GSK3B); experiment: GSK3 binders on small-molecule microarrays, primary screen, biochemical, small-molecule microarray, 635 nm fluorescence, GSK3A (AID 1103); details: small-molecule microarray binding, fluorescence 635 nm; higher = more signal; note: the record names both GSK3A and GSK3B
# [7] = target: Epidermal growth factor receptor (Homo sapiens) (UniProt P00533); experiment: EGFR binders on small-molecule microarrays, primary screen, biochemical, small-molecule microarray, 635 nm fluorescence (AID 1104); details: EGFR binding, higher = more signal;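 note: score merges 667 nm emission intensity with spot signal to noise over triplicate slides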
# Sequence of Epidermal growth factor receptor (Homo sapiens) (P00533 whole entry, looked up): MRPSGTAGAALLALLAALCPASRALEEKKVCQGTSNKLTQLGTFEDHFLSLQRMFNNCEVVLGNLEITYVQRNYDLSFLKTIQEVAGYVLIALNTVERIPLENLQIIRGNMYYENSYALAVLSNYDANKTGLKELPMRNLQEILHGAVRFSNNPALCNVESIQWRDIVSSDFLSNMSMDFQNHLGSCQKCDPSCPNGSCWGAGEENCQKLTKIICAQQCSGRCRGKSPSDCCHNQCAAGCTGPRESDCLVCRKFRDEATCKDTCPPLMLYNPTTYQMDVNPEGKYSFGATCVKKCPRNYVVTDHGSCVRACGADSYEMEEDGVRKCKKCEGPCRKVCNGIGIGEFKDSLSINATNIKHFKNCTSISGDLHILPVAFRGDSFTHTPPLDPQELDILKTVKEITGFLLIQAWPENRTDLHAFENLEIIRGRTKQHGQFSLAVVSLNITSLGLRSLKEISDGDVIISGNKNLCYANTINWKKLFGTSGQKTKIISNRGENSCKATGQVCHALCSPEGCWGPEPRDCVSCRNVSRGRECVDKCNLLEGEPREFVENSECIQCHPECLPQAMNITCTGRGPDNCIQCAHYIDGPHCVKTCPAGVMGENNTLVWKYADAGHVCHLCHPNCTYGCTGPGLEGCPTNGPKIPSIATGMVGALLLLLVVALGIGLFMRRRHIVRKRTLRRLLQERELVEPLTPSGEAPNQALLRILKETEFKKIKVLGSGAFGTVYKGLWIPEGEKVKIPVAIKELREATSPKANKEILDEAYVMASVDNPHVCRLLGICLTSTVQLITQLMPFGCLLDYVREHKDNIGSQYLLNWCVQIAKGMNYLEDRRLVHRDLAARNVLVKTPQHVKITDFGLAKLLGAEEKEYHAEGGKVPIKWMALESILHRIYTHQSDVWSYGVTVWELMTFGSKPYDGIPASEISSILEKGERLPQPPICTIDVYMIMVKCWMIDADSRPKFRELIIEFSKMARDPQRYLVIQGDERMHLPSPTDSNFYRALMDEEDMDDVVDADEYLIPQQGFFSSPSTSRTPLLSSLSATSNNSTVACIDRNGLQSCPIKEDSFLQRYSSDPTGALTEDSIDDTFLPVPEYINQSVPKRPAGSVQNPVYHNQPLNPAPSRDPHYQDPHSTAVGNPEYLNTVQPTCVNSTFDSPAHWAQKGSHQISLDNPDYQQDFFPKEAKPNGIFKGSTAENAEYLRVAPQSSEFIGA
# [8] = target: Follistatin-related protein 3 (Homo sapiens) (UniProt O95633); experiment: FSTL3 binders on small-molecule microarrays, primary screen, biochemical, small-molecule microarray, 635 nm fluorescence (AID 1105); details: FSTL3 binding, higher = more signal;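 note: score merges emission near 667 nm and signal to noise per printed spot across three slides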
# Sequence of Follistatin-related protein 3 (Homo sapiens) (O95633 whole entry, looked up): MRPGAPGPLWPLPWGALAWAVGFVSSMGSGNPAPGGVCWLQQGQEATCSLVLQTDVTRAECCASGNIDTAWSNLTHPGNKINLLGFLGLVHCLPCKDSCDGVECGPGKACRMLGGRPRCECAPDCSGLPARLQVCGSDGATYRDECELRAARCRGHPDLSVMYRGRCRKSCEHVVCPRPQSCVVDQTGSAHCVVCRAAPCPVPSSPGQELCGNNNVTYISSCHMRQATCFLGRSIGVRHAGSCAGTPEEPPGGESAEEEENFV
# [9] = target: Dickkopf-related protein 1 (Homo sapiens) (UniProt O94907); experiment: DKK1 binders on small-molecule microarrays, primary screen, biochemical, small-molecule microarray, 635 nm fluorescence scan (AID 1106); details: DKK1 binding, higher = more signal;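 note: score merges emission near 667 nm with signal to noise over three replicate slides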
# Sequence of Dickkopf-related protein 1 (Homo sapiens) (O94907 whole entry, looked up): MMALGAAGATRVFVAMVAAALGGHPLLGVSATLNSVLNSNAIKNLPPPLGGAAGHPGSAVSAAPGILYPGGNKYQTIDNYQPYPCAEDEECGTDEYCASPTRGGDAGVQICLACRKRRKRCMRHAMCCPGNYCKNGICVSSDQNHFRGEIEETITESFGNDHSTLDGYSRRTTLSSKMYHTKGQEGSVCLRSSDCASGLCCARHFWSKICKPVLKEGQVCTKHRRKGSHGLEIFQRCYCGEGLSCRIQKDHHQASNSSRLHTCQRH
# [10] = tested on: Inhibin beta A chain (activin A); experiment: INHBA (activin A) binders on microarrays, primary screen, biochemical, small-molecule microarray, 635 nm fluorescence scan (AID 1107); details: small-molecule microarray binding, higher = more signal;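 note: mouse activin A protein probed at 4.33 µg/mL on printed slides; score merges bound-protein fluorescence near 667 nm with spot signal-to-noise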
# [11] = tested on: Human papillomavirus type 1a protein E7 (residues 44-93); experiment: HPV1a E7 fragment binders on microarrays, primary screen, biochemical, small-molecule microarray, residues 44-93, 635 nm fluorescence (AID 1108); details: small-molecule microarray binding, fluorescence 635 nm; higher = more signal;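 note: E7 fragment applied at 1 µg/mL in TBST for 1 h at 4 C; score combines spot fluorescence with its signal to noise ratio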
# [12] = modulators of HCV replicon luciferase signal, primary screen, HCV replication inhibitor project, Huh7 cells, luciferase reporter (AID 1109); details: 48 h, higher = more signal;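 note: huh7 hepatoma cells harbouring a luciferase neomycin HCV replicon reporter; luciferase luminescence as measure of HCV replicon replication; test concentration not given here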
# [13] = target: Left-right determination factor 2 (Homo sapiens) (UniProt O00292); experiment: LEFTY2 binders on small-molecule microarrays, primary screen, biochemical, small-molecule microarray, 635 nm fluorescence scan (AID 1110); details: LEFTY2 binding, higher = more signal
# Sequence of Left-right determination factor 2 (Homo sapiens) (O00292 whole entry, looked up): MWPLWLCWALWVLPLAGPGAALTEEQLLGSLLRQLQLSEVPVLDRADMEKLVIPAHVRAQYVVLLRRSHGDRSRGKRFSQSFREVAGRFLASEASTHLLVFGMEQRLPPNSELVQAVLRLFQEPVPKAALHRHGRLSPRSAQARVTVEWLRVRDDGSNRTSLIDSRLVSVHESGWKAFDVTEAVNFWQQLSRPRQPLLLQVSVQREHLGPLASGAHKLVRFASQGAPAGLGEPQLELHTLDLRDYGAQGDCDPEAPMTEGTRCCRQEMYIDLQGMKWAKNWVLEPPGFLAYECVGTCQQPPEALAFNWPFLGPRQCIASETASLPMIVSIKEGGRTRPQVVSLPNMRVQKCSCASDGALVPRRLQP
# [14] = target: Calmodulin-1 (Homo sapiens) (UniProt P0DP23); experiment: CALM1 binders on microarrays, EGTA buffer, profiling panel, biochemical, small-molecule microarray, Cy5-labelled CALM1 (AID 1111); details: Cy5-CALM1 binding fluorescence, higher = more signal;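 note: labelled calmodulin applied in Tris saline Tween buffer holding calcium plus EGTA and DTT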
# [15] = target: Calmodulin-1 (Homo sapiens) (UniProt P0DP23); experiment: calcium-bound CALM1 binders on microarrays, profiling panel, artefact control for SMM control-protein annotation, biochemical, small-molecule microarray, Cy5-labelled CALM1, plus calcium (AID 1112); details: Cy5-CALM1 binding fluorescence, higher = more signal;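 note: score merges spot fluorescence with signal to noise from triplicate slides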
# [16] = small-molecule microarray binders of probe aWnt5a, primary screen, biochemical, biotinylated probe, 635/667 nm fluorescence (AID 1113); details: higher = more signal;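 note: score merges 667 nm fluorescence intensity with signal-to-noise per printed feature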
# [17] = small-molecule microarray binders of probe aShh, primary screen, biochemical, biotinylated probe, 635/667 nm fluorescence (AID 1114); details: higher = more signal;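 note: probe is biotin-labelled aShh protein from a stem cell growth factor screen; measures binding of labelled protein to compounds printed on the slide; score merges feature fluorescence at 667 nm with signal-to-noise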
# [18] = small-molecule microarray binders of probe aNog, primary screen, biochemical, biotinylated probe, 635/667 nm fluorescence (AID 1115); details: higher = more signal;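 note: probe is biotinylated aNog protein used at 0.15 µg/mL for 1 h at 4 C; z-score combines 667 nm fluorescence of each spot with its signal to noise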
# [19] = target: Torsin-1A-interacting protein 1 (Homo sapiens) (UniProt Q5JTV8); experiment: LAP1 binders from COS7 cell lysate, primary screen, small-molecule microarray, 635/667 nm fluorescence (AID 1116); details: COS7-hLAP1 lysate binding, 635 nm fluorescence, higher = more signal
# Sequence of Torsin-1A-interacting protein 1 (Homo sapiens) (Q5JTV8 whole entry, looked up): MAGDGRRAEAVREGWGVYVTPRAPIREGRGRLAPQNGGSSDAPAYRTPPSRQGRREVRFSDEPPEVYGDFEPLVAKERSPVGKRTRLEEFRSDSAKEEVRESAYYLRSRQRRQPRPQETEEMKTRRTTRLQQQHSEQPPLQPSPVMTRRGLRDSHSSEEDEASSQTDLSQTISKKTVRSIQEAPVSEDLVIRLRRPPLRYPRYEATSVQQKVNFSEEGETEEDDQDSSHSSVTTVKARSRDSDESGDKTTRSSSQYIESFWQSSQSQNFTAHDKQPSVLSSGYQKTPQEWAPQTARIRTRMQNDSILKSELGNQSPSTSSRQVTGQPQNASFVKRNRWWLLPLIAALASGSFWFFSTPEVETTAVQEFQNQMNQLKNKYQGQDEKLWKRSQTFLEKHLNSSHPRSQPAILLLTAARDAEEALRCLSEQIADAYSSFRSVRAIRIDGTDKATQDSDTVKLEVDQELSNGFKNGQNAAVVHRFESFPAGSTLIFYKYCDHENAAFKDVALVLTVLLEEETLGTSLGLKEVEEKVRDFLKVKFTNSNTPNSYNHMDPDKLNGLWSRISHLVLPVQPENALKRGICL
# [20] = target: Alpha-bungarotoxin (Bungarus multicinctus) (UniProt P60615); experiment: alpha-bungarotoxin binders on microarray, profiling panel, artefact control for SMM control protein annotation, biochemical, small-molecule microarray, Alexa647 label, 635/667 nm fluorescence (AID 1117); details: alpha-BTX-A647 binding fluorescence, higher = more signal
# Sequence of Alpha-bungarotoxin (Bungarus multicinctus) (P60615 whole entry, looked up): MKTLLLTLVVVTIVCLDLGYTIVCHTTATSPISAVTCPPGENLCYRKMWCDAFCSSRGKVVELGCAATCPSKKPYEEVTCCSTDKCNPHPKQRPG
Structure (SMILES),composite z-score [1],composite z-score [2],composite z-score [3],z-score [4],composite z-score [5],composite z-score [6],composite z-score [7],composite z-score [8],composite z-score [9],composite z-score [10],composite z-score [11],z-score [12],composite z-score [13],composite z-score [14],composite z-score [15],composite z-score [16],composite z-score [17],composite z-score [18],composite z-score [19],composite z-score [20]
O=C1C[C@H](c2ccccc2)[C@H](c2ccc(Br)cc2)O1,-0.159,0.0628,-0.939,-0.823 (inactive),0.193,-0.826,0.127,-0.093,0.278,0.266,0.12,0.588,0.603,-0.649,-0.447,-0.129,-0.138,-0.35,-0.264,0.239
CO[C@@H]1C=CCC(=O)N[C@@H](C)C(=O)OC[C@@H](OC)[C@H](C)C=CCC(=O)OC[C@H]1C,1.27,-0.266,-1.14,0.175 (inactive),0.656,0.808,1.07,1.53,1.35,1.77,-0.669,0.388,1.48,-1.14,-1.96,-0.152,-0.0035,0.109,0.037,0.373
CCOC(=O)CCN1C(=O)[C@H]2[C@H]3[C@H](O)[C@H](O)CC(=O)[C@@H]3CC[C@H]2C1=O,0.414,-0.0674,-0.834,0.283 (inactive),1.1,0.917,0.591,1.15,0.935,-0.37,0.555,-0.408,0.657,0.0068,-0.135,-0.0924,-0.138,-0.252,0.597,0.321
COC(=O)[C@@H]1CC[C@H](C)[C@@H](c2ccc(Br)cc2)N1C[C@@H](O)CN=[N+]=[N-],0.0292,-0.0196,-0.304,-1.34 (inactive),0.189,0.078,0.532,0.0985,0.356,-0.28,0.29,-0.779,0.445,-0.178,-0.437,-0.0403,0.0494,-0.0103,0.289,-0.291
COC(=O)[C@H](C)NC(=O)CCC1CC(OC(=O)NCc2cccc3ccccc23)CC2(CCCC(COC(=O)NCCCN3CCCC3=O)O2)O1 (stereo not given in full),0.666,-0.102,-0.279,-0.915 (inactive),0.92,1.17,0.929,0.91,0.77,-0.503,1.28,-0.0695,0.943,0.895,0.0029,-0.124,-0.455,-0.436,0.919,0.39
CO[C@H]1COC(=O)[C@H](CCSC)NC(=O)CC=C[C@@H](C)[C@H](OC)COC(=O)[C@@H](OCc2ccccc2)C=C[C@@H]1C,0.988,-0.488,-0.513,0.45 (inactive),0.605,0.751,0.975,0.922,1.38,0.824,0.176,-1.4,0.753,-0.841,-1.69,-0.159,-0.221,-0.483,0.0829,-0.531
CO[C@@H](C(C)C)[C@@H](C)C1OC(=O)CC1O (stereo not given in full),-0.595,-0.148,-0.0917,0.94 (inactive),-0.114,-0.051,-0.57,-0.552,-0.166,0.253,-0.175,0.975,0.0752,-0.32,0.192,-0.232,-0.171,-0.478,-0.214,-0.427
COC(=O)[C@H](C)NC(=O)CCC1CC(OC(=O)NCc2ccc3c(c2)OCO3)CC2(CCCC(COC(=O)NCc3ccccc3)O2)O1 (stereo not given in full),0.343,-0.172,-0.612,-0.66 (inactive),0.894,0.821,0.293,0.832,0.893,-0.0611,1.25,0.188,0.508,0.202,-0.558,-0.001,-0.0709,-0.258,0.179,0.159
CC(=O)OC[C@H]1O[C@H](CC=NO[C@@H](C)c2cn([C@H](CO)Cc3ccccc3)nn2)C=C[C@@H]1OC(C)=O,0.775,0.101,-0.624,-1.54 (inactive),1.07,0.517,0.387,1.06,1.05,-0.383,0.949,-1.02,0.656,-0.16,-0.174,-0.176,0.194,0.158,1.03,1.56
COC(=O)C1=C(C)N(Cc2ccccc2)C2=C3C(=O)OCC[C@@H]3[C@@](O)(C(=O)OC)C(=O)N2[C@@H]1c1ccccc1,0.126,-0.117,-0.538,-0.403 (inactive),0.325,0.51,0.526,0.495,0.563,0.312,-0.0816,0.935,0.528,-0.0583,-0.689,-0.13,0.0278,-0.189,-0.207,0.415
O=C(NN=C1C[C@@H](O)[C@@H](O)[C@@H]2[C@@H]3C(=O)N(Cc4ccc5c(c4)OCO5)C(=O)[C@@H]3CC[C@@H]12)OCc1ccccc1,-0.0768,0.618,0.828,-1.41 (inactive),-0.319,-0.456,-0.254,-0.408,-0.465,0.319,-0.189,-1.39,0.0764,-0.114,-0.103,-0.176,0.227,-0.0498,0.739,0.26
